# Results from PubChem BioAssay AID1645838 (ICCB-Longwood Screening Facility, Harvard Medical School, 2021).
# Among all 2,000 compounds or so, about 100 (5%) were called active. No stated cut-off is given here; in the data, active means z-score above about 2; inactive means the rest. The list comes from a sample in which actives are over-represented; it also holds similar structures and randomly drawn compounds.
# Test: supercomplex reporter luminescence per Hoechst cell count – Hoechst nuclei count (AID 1645838);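 further: control cybrid cells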;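 on z-score: higher means more mitochondrial supercomplex formation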
# Details: Cells, luminescence/Hoechst cell count ratio; for z-score: stronger effect = higher value; for cell count: measured here: cell number, Hoechst nuclei count
# [1] = library stock concentration (final well concentration not given) 80 uM
# [2] = library stock concentration (final well concentration not given) 400 uM
# [3] = library stock concentration (final well concentration not given) 2 mM
# [4] = library stock concentration (final well concentration not given) 10 mM
# [5] = library stock concentration (final well concentration not given) 46 uM
# [6] = library stock concentration (final well concentration not given) 278 uM
# [7] = library stock concentration (final well concentration not given) 1.67 mM
smiles,measurement,setting,value
CCCCC/C=C\C/C=C\C/C=C\C/C=C\CCCC(=O)N[C@@H](C)CO,z-score,,0.0527 (inactive)
same,cell count,,5800
CCCCC/C=C\C/C=C\C/C=C\C/C=C\CCCC(=O)NC(CO)CO,z-score,,4 (active)
same,cell count,,4470
CCCCC/C=C\C/C=C\C/C=C\C/C=C\CCCC(=O)N[C@H](C)CO,z-score,,-0.466 (inactive)
same,cell count,,6100
CNCCCCCCN(C)N(O)N=O,z-score,,0.0102 (inactive)
same,cell count,,6050
CCCCCCC(=O)O[C@H]1CC[C@H]2[C@@H]3C=CC4=CC(=O)CC[C@]4(C)[C@H]3CC[C@]12C,z-score,,-0.283 (inactive)
same,cell count,,5360
COC1C(OC(=O)NC(=O)CCl)CC[C@]2(CO2)[C@@H]1[C@@]1(C)OC1CC=C(C)C (some centres undefined),z-score,[1],-0.0262 (inactive)
same,z-score,[2],0.199 (inactive)
same,z-score,[3],1.06 (inactive)
same,z-score,[4],2.72 (active)
same,cell count,[1],3980
same,cell count,[2],3760
same,cell count,[3],3110
same,cell count,[4],1800
c1cc2cc(N3CCNCC3)ccc2cn1,z-score,,0.406 (inactive)
same,cell count,,4610
CCCCC/C=C\C/C=C\C/C=C\C/C=C\CCCC(=O)NCCc1ccc(O)c(O)c1,z-score,,0.0355 (inactive)
same,cell count,,5380
CS(=O)CCCCN=C=S (centres undefined),outcome,library stock 10 mM,inactive; censored for cell count
same,z-score,[1],-0.41 (inactive)
same,z-score,[2],-0.338 (inactive)
same,z-score,[3],0.15 (inactive)
same,cell count,[1],6580
same,cell count,[2],6460
same,cell count,[3],5610
CCCCCCC(=O)CCCCCC/C=C/C[C@@H](O)[C@H](O)[C@@](N)(CO)C(=O)O,z-score,,5.47 (active)
same,cell count,,4740
CCCCCCCC/C=C\CCCCCCCC(=O)N[C@H](C)CO,z-score,,0.127 (inactive)
same,cell count,,5170
CCCCC/C=C\C/C=C\CCCCCCCC(=O)NCCO,outcome,,inactive; censored for cell count
CCCCC/C=C\C/C=C\C/C=C\C/C=C\CCCC(=O)Nc1ccc([N+](=O)[O-])cc1,z-score,,-0.128 (inactive)
same,cell count,,5210
CCCCC/C=C\C/C=C\C/C=C\C/C=C\CCCC(=O)NCCc1c[nH]c2ccc(O)cc12,z-score,,1.36 (inactive)
same,cell count,,5300
O=NN(O)N1CCC[C@H]1C(=O)O,z-score,,-0.00248 (inactive)
same,cell count,,5130
CN=C(NS(=O)(=O)c1ccc(Cl)cc1)N1C[C@@H](c2ccccc2)C(c2ccc(Cl)cc2)=N1,z-score,,-0.26 (inactive)
same,cell count,,5290
Cc1sc2c(c1C)C(c1ccc(Cl)cc1)=NC(CC(N)=O)c1nnc(C)n1-2 (centres undefined),z-score,[5],0.632 (inactive)
same,z-score,[6],2.69 (active)
same,z-score,[7],7.71 (active)
same,z-score,[4],10.6 (active)
same,cell count,[5],5970
same,cell count,[6],4460
same,cell count,[7],2880
same,cell count,[4],2360
Cc1sc2c(c1C)C(c1ccc(Cl)cc1)=NC(CC(=O)Nc1ccc(O)cc1)c1nnc(C)n1-2 (centres undefined),z-score,[1],1.4 (inactive)
same,z-score,[2],3.81 (active)
same,z-score,[3],7.81 (active)
same,z-score,[4],8.99 (active)
same,cell count,[1],5230
same,cell count,[2],4010
same,cell count,[3],2830
same,cell count,[4],2330
Cc1sc2c(c1C)C(c1ccc(Cl)cc1)=NC(CC(=O)OC(C)(C)C)c1nnc(C)n1-2 (centres undefined),z-score,[1],1.22 (inactive)
same,z-score,[2],2.15 (active)
same,z-score,[3],4.36 (active)
same,z-score,[4],5.69 (active)
same,cell count,[1],5120
same,cell count,[2],4600
same,cell count,[3],3540
same,cell count,[4],2860
C[N@@+]1(CC2CC2)CC[C@]23c4c5ccc(O)c4OC2C(=O)CC[C@@]3(O)C1C5 (some centres undefined),z-score,[1],0.853 (inactive)
same,z-score,[2],0.439 (inactive)
same,z-score,[3],1.12 (inactive)
same,z-score,[4],0.0218 (inactive)
same,cell count,[1],4560
same,cell count,[2],4560
same,cell count,[3],3990
same,cell count,[4],4440
